Laboratory results as given in PubChem BioAssay AID449734 (Southern Research Specialized Biocontainment Screening …, 2010).
Active and inactive are the calls of the source. How the calls were made is not given here.

Experiment: S. typhi GFP reporter counter-screen inhibition, late-stage follow-up, counter-screen for PhoP regulon inhibitor project, round 4, purified and synthesized compounds (AID 449734)
Settings: fluorescence, 4 h; series mostly up to 150 µM

SMILES	outcome
S=C(NCc1ccccc1)NCc1ccc(Cl)cc1	inactive
N#Cc1ccc(CN2CCCN(C(=O)Nc3ccc(Cl)cc3)C2)cc1	inactive
S=C(NCc1ccc(Cl)cc1)Nc1cccc(Br)c1	inactive
O=C(NC1CCCCC1)N1CCCN(Cc2ccccc2F)C1	inactive
S=C(NCc1ccc(Cl)cc1)NN1CCOCC1	inactive
S=C(NCc1ccc(Cl)cc1)Nc1ccccc1Br	inactive
S=C(NCc1ccc(Cl)cc1)NC1CCOCC1	inactive
S=C(NCc1ccc(Cl)cc1)Nc1ccncn1	inactive
S=C(NCc1ccc(Cl)cc1)Nc1ccccn1	inactive
FC(F)(F)c1ccccc1NC(=S)NCc1ccc(Cl)cc1	inactive
O=C(Nc1ccc(Cl)cc1)N1CCN(Cc2ccccc2F)C1	inactive
S=C(NCc1ccc(Cl)cc1)Nc1ccccc1I	inactive
CN1CCN(C(=S)NCc2ccc(Cl)cc2)CC1	inactive
Cc1ccccc1NC(=O)N1CCCN(Cc2ccccc2F)C1	inactive
COc1cccc(CNC(=S)Nc2ccncc2)c1	inactive
O=C(Nc1ccc(Cl)cc1)N1CCCN(Cc2cccc(Br)c2)C1	inactive
O=C(Nc1ccc(Cl)cc1)N1CCCN(Cc2cccc(F)c2)C1	inactive
FC(F)(F)c1ccc(NC(=S)NCc2ccc(Cl)cc2)cc1	inactive
S=C(NCc1ccc(Cl)cc1)Nc1ccc(I)cc1	inactive
S=C(NCc1ccc(Cl)cc1)NC1CCCCC1	inactive
